Experimental findings from PubChem BioAssay AID651820 (National Center for Advancing Translational Sciences (NCATS), 2012) are described below.

SMILES strings stand for the structures. Hit rate of the full screen: of about 340,000 compounds, about 12,000 (3.5%) were called active. Entries that show only a call come without a potency. Another 18% or so got no clear call; they are omitted. The call rests on the fitted dose curve; in most records, active means well fitted inhibition curve with a large enough effect; inconclusive means small, poorly fitted or top-dose-only effect, or another doubt; inactive means no such curve, though single readings can be large or run the other way. Many of the other results were omitted from the sample, so actives are more common in it than they were.
Potency means the concentration at half of the fitted maximal effect.

The nature of this test: qHTS Assay for Inhibitors of Hepatitis C Virus (HCV). Conditions: Huh7.5.1 HCVcc-Cre infection, luciferase reporter, 44 h; series mostly up to 41.8 µM. The method, boiled down: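 After 44 h co-culture of compound, cells and HCVcc-Cre (~0.5 moi), substrate is added for 15 min at room temperature and luciferase measured over 15 sec. Cells were seeded at 1,000/well and pre-cultured 4 h.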
Consider `O=C(NCCC(=O)N1O[C@@H]2C=C[C@H]1C2)OCC1c2ccccc2-c2ccccc21`, for which the Potency result is “inactive”.

As to `CCn1c(=S)[nH]c2cc(S(=O)(=O)N3CCOCC3)ccc21`, the Potency entry is “inactive”.

For the compound `COC(=O)C(C)Sc1nc2c(c(=O)n(C)c(=O)n2C)n1Cc1cccc(C)c1` (centres undefined), the Potency entry is “inactive”.

On to `Cc1cccc(Cn2c(N3CCN(c4ccccc4)CC3)nc3c2c(=O)n(C)c(=O)n3C)c1`, for which the Potency is 14.1 µM (active).

Consider `Cn1c(=O)c2c(nc(CN3CCOCC3)n2Cc2ccccc2)n(C)c1=O`, for which the Potency result is “inactive”.

`COc1ccc(S(=O)(=O)N(C)C[C@@H]2Oc3ccc(NS(=O)(=O)c4cn(C)cn4)cc3C(=O)N([C@@H](C)CO)C[C@@H]2C)cc1`: the Potency result is “inactive”.

Regarding `O=C(COC(=O)CCCN1C(=O)c2cccc3cccc(c23)C1=O)NC1CCS(=O)(=O)C1` (centres undefined), the Potency result is “inactive”.

On to `CC(O)C(NS(=O)(=O)c1ccc(Cl)cc1)C(=O)OCc1cc([N+](=O)[O-])cc2c1OCOC2` (centres undefined), for which the Potency is 10 µM (active).

For `C[C@H](NS(=O)(=O)c1ccc(Cl)cc1)C(=O)OCC(=O)N1CCOCC1`, the Potency result is “inactive”.

As for `Nc1ccccc1SCc1cc([N+](=O)[O-])cc2c1OCOC2`, the Potency entry is “inactive”.

Turning to `Cn1c(CC(=O)NNC(=O)c2ccccc2F)nc2ccccc21`, the Potency result is “inactive”.

For the compound `CN(C)c1ccc(/C=C2\NC(=S)N(Cc3ccccc3)C2=O)cc1`, the Potency result was “inactive”.

Take `O=C1N/C(=C/c2cccn2-c2ccccc2)C(=O)N1c1cccc(Cl)c1`: the Potency entry was “inactive”.

`O=C1/C(=C\c2ccsc2)NC(=S)N1c1ccccc1`: the Potency was 11.2 µM (active).

`COc1ccc(S(=O)(=O)N(C)CC(=O)NCCCN2CCOCC2)cc1Cl`: the Potency entry was “inactive”.

As for `COc1ccc(C(=O)NCCCN2CCOCC2)cc1Br`, the Potency entry is “inactive”.

On to `COc1ccc(-c2ccc(CNCCCN3CCOCC3)o2)cc1Cl`, for which the Potency was 11.2 µM (active).

On to `CC(=O)NCc1ccc(-c2csc(NC(=O)CCCc3nc4ccccc4c(=O)[nH]3)n2)cc1`, for which the Potency entry is “inactive”.

On to `CCOC(=O)[C@H]1[C@H]2COc3ccccc3[C@@H]2N2C(=O)CN(Cc3ccccc3)C(=O)[C@@]12C`, for which the Potency result was “inactive”.

With `COc1cccc(NC(=O)c2nn(C34CC5CC(CC(C5)C3)C4)cc2[N+](=O)[O-])c1`, the Potency is 31.6 µM (active).

Consider `COc1cccc(NC(=O)COc2cccnc2[N+](=O)[O-])c1`, for which the Potency entry is “inactive”.

As to `COc1cccc(NC(=O)c2ccc(Cn3cc([N+](=O)[O-])cn3)o2)c1`, the Potency entry was “inactive”.

Consider `O=C1CC[C@@H]2CC3(C[C@@H]4CCN1[C@H]24)Nc1cc([N+](=O)[O-])ccc1NC3=NC1CCCCC1` (some centres undefined), for which the Potency entry is “inactive”.

`C=CCN1C=C(C(=O)c2ccccc2)C(=O)CC1`: the Potency result is “inactive”.

For `Cc1nc2ccccc2c(C(=O)O)c1-c1ccccn1`, the Potency result is “inactive”.

For the compound `c1ccc(-c2noc(-c3cccs3)n2)nc1`, the Potency entry was “inactive”.

`CC(C)(C)Nc1nc(-c2ccccn2)nc2ccccc12`: the Potency was 4.47 µM (active).

For `COc1ccc(/C=N/NC(=O)c2cc(-c3cccc(C)c3)nc3ccccc23)cc1O`, the Potency result is “inactive”.

Turning to `C=CCn1c(SCC(=O)NCCCO)nc2sc3c(c2c1=O)CCC3`, the Potency entry was “inactive”.

Turning to `O=C(CSc1nc2cc3c(cc2c(=O)n1CCC1=CCCCC1)OCO3)NCc1ccco1`, the Potency result was “inactive”.

`C=C(C)Cn1c(SCC(=O)NCc2ccco2)nc2sc3c(c2c1=O)CCC3`: the Potency was 8.91 µM (active).

For the compound `O=C(COC(=O)COc1cccc(F)c1)NCC1CCCCC1`, the Potency result was “inactive”.

In the case of `O=C(Nc1ccon1)c1nc[nH]c1C(=O)NCc1ccccc1`, the Potency entry was “inactive”.

As for `COc1ccc2[nH]c3c(c2c1)CCN1C(=O)C(CC(=O)NCCCN(C)C)C[C@H](C(=O)N2CCOCC2)[C@@]31CCC1CCCC1` (some centres undefined), the Potency entry is “inactive”.

For `C=CCn1c(CSc2nc3ccccc3s2)nnc1SCC(=O)NCc1ccco1`, the Potency result is “inactive”.

As to `O=C(CSc1c2c(nc3ccc(Cl)cc13)CCCC2)NCc1ccco1`, the Potency entry was “inactive”.

With `O=C(CSc1nc2ccc(Nc3nc(N4CCOCC4)nc(N4CCOCC4)n3)cc2s1)NCc1ccco1`, the Potency is 5.01 µM (active).

Take `COCCN(Cc1ccccc1)C(=O)Cc1ccc(S(=O)(=O)N2CCOCC2)s1`: the Potency entry was “inactive”.

With `CC1(C)CC2CC(C)(CN2c2ncnc3ccc(Br)cc23)C1` (centres undefined), the Potency is 10 µM (active).

Regarding `COc1ccc(C(=O)N2CC3(C)CC2CC(C)(C)C3)cc1OC` (centres undefined), the Potency entry is “inactive”.

Consider `COc1ccccc1C(=O)N1CC2(C)CC1CC(C)(C)C2` (centres undefined), for which the Potency entry was “inactive”.

In the case of `CC(Oc1cccc(Cl)c1)C(=O)Nc1ccc(S(=O)(=O)Nc2ncccn2)cc1` (centres undefined), the Potency entry is “inactive”.

With `COc1ccccc1CNC(=O)COn1nnc2ccc(S(=O)(=O)N3CCOCC3)cc21`, the Potency result is “inactive”.

Take `Cc1cccc(NS(=O)(=O)c2ccc(C)c(C(=O)NCc3cccnc3)c2)c1`: the Potency entry was “inactive”.

`COC(=O)C1=C(c2cccc(OCc3ccccc3)c2)C[C@@H]2CC[C@H]1N2C(=O)NNCc1ccccc1`: the Potency entry was “inactive”.

Consider `COC(=O)C1=C(c2ccc(F)cc2OCc2ccccc2)C[C@@H]2CC[C@H]1N2C(=O)NCc1ccc2[nH]ccc2c1`, for which the Potency entry is “inactive”.

Turning to `COC(=O)C1=C(c2ccccc2OCc2ccccc2)C[C@@H]2CC[C@H]1N2C(=O)NCc1ccc(OC)cc1`, the Potency was 11.2 µM (active).

As for `O=C(COC(=O)c1cccnc1Cl)Nc1ccc(S(=O)(=O)N2CCOCC2)cc1`, the Potency entry is “inactive”.

`O=C(O)c1ccccc1/C=N/Nc1ccc(S(=O)(=O)Nc2ccc(Cl)cc2)cc1[N+](=O)[O-]`: the Potency entry is “inactive”.

Consider `N#Cc1ccccc1S(=O)(=O)N1CCN(C(=O)c2cc(-c3ccccc3)nn2-c2ccccc2)CC1`, for which the Potency was 11.2 µM (active).

As for `N#Cc1ccccc1S(=O)(=O)N1CCN(Cc2c(O)ccc3ccccc23)CC1`, the Potency result was “inactive”.

With `O=C(c1cn(-c2ccccc2)nc1-c1cccnc1)N1CCN(S(=O)(=O)c2ccccc2F)CC1`, the Potency entry is “inactive”.

On to `CCCCCNC(=O)Cc1ccc(OC)cc1`, for which the Potency result is “inactive”.

In the case of `CCCCCN1CC(O)=C(c2ccccc2)C1=N`, the Potency result was “inactive”.

As to `CCCCCCCCCCCCn1ccc(=N)cc1`, the Potency was 0.501 µM (active).

Consider `COCCCNC(=O)CC1C[C@H](C(=O)N2CCCCC2)[C@@]2(CCc3ccccc3)c3[nH]c4ccccc4c3CCN2C1=O` (some centres undefined), for which the Potency entry was “inactive”.

`O=C(Nc1cccc(Br)c1)C1CC(=O)N(C2CCCC2)C1` (centres undefined): the Potency result was “inactive”.

On to `O=C(Nc1ncccc1O)c1ccc(C(=O)c2ccccc2)cc1`, for which the Potency result is “inactive”.

For the compound `COc1cccc(/C=N/Nc2cc(C)nc(-c3ccccc3O)n2)c1O`, the Potency is 12.6 µM (active).

As for `COc1ccccc1/C=N/Nc1nc(C)c(C(C)=O)s1`, the Potency result was “inactive”.

On to `COc1cccc(/C=N\NC(=O)C2=NNC(=O)C2C)c1O` (centres undefined), for which the Potency result was “inactive”.

As to `COc1cccc(/C=N/Nc2ccc(S(=O)(=O)Nc3ccccc3C(=O)O)cc2[N+](=O)[O-])c1O`, the Potency entry was “inactive”.

For the compound `COc1ccccc1/C=N\Nc1cc(C)nc(-n2nc(C)cc2C)n1`, the Potency was 3.16 µM (active).

As to `Cc1nc(Cl)cc(N/N=C/c2ccccc2)n1`, the Potency entry was “inactive”.
